{"source": "PubChem BioAssay", "note": "Activity calls are given as the source filed them.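 Rule for the calls: active = calcium signal rise more than 3 SD above the low-dose agonist control mean, in both duplicate plates and the primary screen; inactive = the rest.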"}
{"assay": "nonspecific potentiation of DAMGO calcium response – cell-based, HEK293 mu-opioid receptor line, counter-screen for TRPC4 allosteric potentiator project, confirmation (AID 449724);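 note: HEK293 cells carrying mu-opioid receptor only with no TRPC4 channel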", "settings": "HEK293 mu-opioid receptor cells, Fluo-4 calcium flux, at 10 µM; compound added before EC20 DAMGO stimulus unless noted"}
{"smiles": "Cc1ccsc1C(=O)C1CCCN(Cc2ccccc2O)C1", "note": "(configuration not stated)", "outcome": "inactive"}
{"smiles": "COc1ccc(C[C@@H]2c3cc(O)c(OC)cc3CCN2C)cc1O", "outcome": "inactive"}
{"smiles": "CCC1=Nc2cc(C(=O)N3CCC4(CC3)OCCO4)ccc2Sc2ccc(C)cc21", "outcome": "inactive [setting not given]"}
{"smiles": "Cc1ccc(CN2C3CCCC2CC(NC(=S)NCc2ccccc2)C3)cc1", "note": "(configuration not stated)", "outcome": "inactive"}
{"smiles": "COc1ccc(Br)cc1CN1CCN(C(=O)Cc2ccccc2)CC1", "outcome": "inactive"}
{"smiles": "CC(C)CN(CC(C)C)c1ccc(C=C2C(=O)NC(=S)NC2=O)cc1[N+](=O)[O-]", "outcome": "inactive [setting not given]"}
{"smiles": "CCOC(=O)C1(CCc2ccccc2)CCN(Cc2cccc3c2OCO3)CC1", "outcome": "inactive"}
{"smiles": "COc1ccc(CN2CCCC(C(=O)c3sccc3C)C2)cc1O", "note": "(configuration not stated)", "outcome": "inactive"}
{"smiles": "CCN1CCN(Cc2cc(Br)ccc2O)CC1", "outcome": "inactive"}
{"smiles": "CCN(CC)c1ccc([N+](=O)[O-])c2cccnc12", "outcome": "inactive"}
{"smiles": "CN(CCOc1ccc(C=C2C(=O)NC(=O)NC2=O)cc1)c1ccccn1", "outcome": "inactive [setting not given]"}
{"smiles": "CCN(CC)CC(=O)Nc1ccc(Cl)cc1C(=O)c1ccccc1", "outcome": "inactive"}
{"smiles": "COc1cccc(O)c1CN1CCCC(C(=O)c2sccc2C)C1", "note": "(configuration not stated)", "outcome": "inactive"}
{"smiles": "CCC1=Nc2cc(C(=O)N3CCC4(CC3)OCCO4)ccc2Sc2ccc(Br)cc21", "outcome": "inactive [setting not given]"}
{"smiles": "COc1ccc2[nH]cc(CCN(C)C)c2c1", "outcome": "inactive [setting not given]"}
{"smiles": "CC(=O)OC1(c2ccccc2)CCN(C2CCCCC2)CC1C", "note": "(configuration not stated)", "outcome": "inactive [setting not given]"}
{"smiles": "CCOC(=O)C1(c2ccccc2)CCN(CC(=O)Nc2ccc(C)cc2)CC1", "outcome": "inactive [setting not given]"}
